# AmpC inh no det – Promiscuous and Specific Inhibitors of AmpC Beta-Lactamase (assay without detergent); P00811; Potency, µM (highest dose often 28.7 µM), for inactives: top-dose activity change, negative = inhibition; AmpC nitrocefin hydrolysis, absorbance 480 nm, no detergent; AID 585, 2007; 71,000 tested, 1.8% active; note: % of control where 0% means no effect
# Target sequence (P00811 whole entry, looked up): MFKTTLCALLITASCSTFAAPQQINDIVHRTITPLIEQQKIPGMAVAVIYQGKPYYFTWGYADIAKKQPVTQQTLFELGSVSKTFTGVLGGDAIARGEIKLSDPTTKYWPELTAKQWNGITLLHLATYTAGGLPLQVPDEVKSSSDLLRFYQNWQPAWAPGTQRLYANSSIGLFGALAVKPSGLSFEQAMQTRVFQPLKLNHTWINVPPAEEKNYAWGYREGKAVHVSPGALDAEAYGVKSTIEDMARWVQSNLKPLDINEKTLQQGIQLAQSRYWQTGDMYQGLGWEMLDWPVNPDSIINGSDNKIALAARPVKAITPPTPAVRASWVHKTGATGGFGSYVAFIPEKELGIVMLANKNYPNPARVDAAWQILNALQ
#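 AmpC, 20 mM phosphate pH 7.0; 15 min cpd preinc, RT; start with nitrocefin (800 uM stock); A480 kinetic read, 20 s intervals, 4 min. No-enzyme wells = negative control.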
# AmpC det inh – Promiscuous and Specific Inhibitors of AmpC Beta-Lactamase (assay with detergent); P00811; 71,000 tested, 0.09% active; purified AmpC, nitrocefin hydrolysis with detergent; Potency, µM (series often up to 28.7 µM), for the others: top-dose activity change, negative = inhibition; AID 584, 2007; active = well fitted curve in the direction sought with a large enough effect; inconclusive = small, poorly fitted or top-dose-only effect; note: % is set by controls: 0 for no effect and ±100 for the full control effect
#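 E. coli AmpC (5.3 nM) in 20 mM phosphate pH 7.0 with 0.01% Triton X-100, preincubated 15 min RT with compound; nitrocefin (2 uL of 800 uM stock) hydrolysis followed by 480 nm absorbance every 20 s over 4 min.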
# SmPrx2 inh – Schistosoma Mansoni Peroxiredoxins (Prx2). Schistosoma mansoni peroxiredoxin 2 (Prx2). S. mansoni Prx2 activity coupled to TGR/GSH (TGR is thioredoxin glutathione reductase), NADPH fluorescence loss, qHTS. Potency, µM. 65,000 tested, 0.07% active
#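 Prx2 inhibition was measured as reduced NADPH consumption when electrons flowed from NADPH through TGR and glutathione to Prx2 and H2O2. Plates were read kinetically over 8 min; enzyme reagents were held at 4 deg C during dispensing.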
# Anthrax LT inh – qHTS Assay for Anthrax Lethal Toxin Internalization | Potency, µM (titrated, usually from 40 µM), inactives show at the highest dose activity change, negative = inhibition, most hits filed as inhibitors | AID 912, 2007 | 70,000 tested, 0.67% active | Cells, anthrax lethal toxin internalization, FRET ratio (460/530); note: % is set by controls: 0 for no effect and ±100 for the full control effect; nearly all actives have a fitted effect of over 50% in size
# * marks the source's active call; other numbers are inactive results; i = inactive; u = inconclusive; x = no result shown; ! = not confirmed by another sample; [ ] = dose if it differs, or a comment. Only some compounds are listed: those with a hit (about 2.4% of all), similar ones and a draw of the others. Unless noted, calls come from the whole dose curve. Potency is the fitted concentration of half-maximal effect.
SMILES,AmpC inh no det,AmpC det inh,SmPrx2 inh,Anthrax LT inh
CCCCC#CC1C=CC(OC(C)=O)C(COC(C)=O)O1 (stereo not drawn),x,x,x,3.8%[8 µM]
Cc1c(C)c2cc(Cl)c(O)c(CN(C)C)c2oc1=O,-1.4%,-0.2%,x,10.6%
Cn1nc(-c2ccc(Cl)cc2)c2cc(C(=O)NCCN3CCOCC3)sc21,146.5%,14.0%,>57,u
CCCC(=O)n1nc(-c2ccco2)nc1SCc1ccccc1,10µM*,-7.3%,>57,-2.9%
COc1ccc2c3c([nH]c2c1)C(C)=NCC3,-1.1%,-3.3%,>57,u
O=C(CSc1nnc(Cc2csc(Nc3cccc(Cl)c3)n2)o1)N1CCc2ccccc21,12.6µM*,0.6%,>57,-26.2%
Fc1ccc(C2CC(c3ccco3)n3ncnc3N2)cc1 (stereo not drawn),3.98µM*[single pt active],11.4%,>57,-11.0%
COc1ccc(NC(=O)CCCN2C(=O)C3C4C=CC(C4)C3C2=O)c(OC)c1 (stereo not drawn),21.4%,5.8%,>57,2.6%
COc1ccc2c(c1)CCc1c(C(=O)NCc3ccc(F)cc3)noc1-2,3.98µM*[single pt active],10.3%,>57,u
COc1cc2c(cc1OC)-c1nnnn1C(C)(C)C2,10.6%,-3.7%,x,-12.8%
COc1ccc2cc(C(=O)Nc3c(C)n(C)n(-c4ccccc4)c3=O)sc(=O)c2c1OC,2.51µM*[single pt active],9.8%,>57,-6.2%
CCCN1C(=O)c2ccc(C(=O)NCc3ccco3)cc2C1=O,6.4%,-0.7%,>57,-6.0%
Cn1nc(-c2ccc(Cl)cc2)c2cc(C(=O)N3CCN(C(=O)c4ccco4)CC3)sc21,3.98µM*[single pt active],12.5%,x,-9.6%
CC1=CS/C(=C(/C#N)C(=O)N2CCCCC2)N1c1ccccc1,5.0%,-1.1%,x,1.7%
CCOC(=O)C1=C(CS(=O)(=O)c2ccc(F)c(C)c2)NC(=O)NC1c1ccc(O)c(O)c1 (stereo not drawn),3.98µM*[single pt active],10.2%,>57,-7.6%
CCOC(=O)N1CCN(c2c(Nc3ccc4c(c3)OCCO4)c(=O)c2=O)CC1,3.98µM*[single pt active],12.7%,>57,u
CC1CC(C)CN(S(=O)(=O)c2ccc(C(=O)Nc3nnc(-c4cccs4)o3)cc2)C1 (stereo not drawn),-9.1%,7.6%,>57,16.8%
CCOC(=O)N1CCN(c2c(NCCCN(CC)c3cccc(C)c3)c(=O)c2=O)CC1,83.6%,-2.6%,>57,1.3%
N=C(N)SCc1ccc(Cl)c2ccccc12 (tested in a mixture with another compound),-9.8%[5.75 µM],-1.5%[5.75 µM],>57,u
CC(=O)[O-].CC(=O)[O-].O.O.O.[Pb+2],5.2%,12.2%,x,-6.4%
CN1C(=O)CC(N2CCC(c3nc4ccccc4[nH]3)CC2)C1=O (stereo not drawn),3.98µM*[single pt active],13.1%,>57,-2.7%
Cn1c(Cn2c(=O)sc3ccccc32)nnc1SCC(=O)N1CCCCCC1,3.98µM*[single pt active],12.0%,>57,u
CC(O)Cc1nsc(NC(=O)c2cccs2)n1 (stereo not drawn),3.98µM*[single pt active],12.9%,>57,-8.2%
Cc1ccc(-n2c(=O)c3sccc3n(CC(=O)NCc3ccco3)c2=O)cc1,-20.3%,9.5%,>57,8.3%
O=C1c2sc3nc4c(c(=O)n3c2C(=O)N1c1ccccc1)CCC4,-12.7%,11.9%,>57,-21.1%
SMILES,AmpC inh no det,AmpC det inh,SmPrx2 inh,Anthrax LT inh
CCOC(=O)N1CCC(Nc2c(OCC)c(=O)c2=O)CC1,3.98µM*[single pt active],11.9%,>57,-7.4%
O=[N+]([O-])c1ccc2c(N=Nc3ccc4ccccc4c3O)c(O)cc(S(=O)(=O)O)c2c1,-25.5%[5.75 µM],-20.4%[5.75 µM],>57,u
O=C(O)c1ccc(C(=O)O)c(C(=O)O)c1.[NH-][C@@H]1CCCC[C@@H]1[NH-].[Pt],4.8%[5.75 µM],-2.5%[5.75 µM],i,-6.7%[8 µM]
Cc1nc2ccc(S(=O)(=O)NC(C(=O)NCc3cccs3)C(C)C)cc2s1 (stereo not drawn),3.98µM*[single pt active],10.7%,>57,-13.1%
COCCCNC(=O)c1cc2c(=O)n(C)c3ccccc3c2n1C,3.98µM*[single pt active],9.3%,>57,12.5%
O=C(NCC1CCCO1)C1CCN(S(=O)(=O)N2CCCC2)CC1 (stereo not drawn),-3.1%,1.9%,>57,7.6%
CCOC(=O)CNC(=O)C(Cc1ccccc1)NS(=O)(=O)c1ccc2c(c1)CCC(=O)N2 (stereo not drawn),9.7%,12.8%,>57,11.7%
